Test results published in the supplement of paper PMC10338343.
± gives the standard deviation. In all, about 6,200 sequences were measured (“pre-steady-state target cleavage rate”: median about 0.29, highest 2% from about 2 on). The entries come from a sample that favours the highest values as a whole.

system: MIWI (PIWIL1) piRISC loaded with piRNA #1 (30 nt); assay: pre-steady-state target cleavage rate (min^-1); MIWI and MILI are mouse PIWI proteins and EfPiwi is from a freshwater sponge; tags in brackets are library labels; higher = faster piRNA-guided slicing of the target; conditions: guide: piRNA #1 5'p-UGAGGUAGUAGGUUGUAUAGUAUCCAGAGG; auxiliary factor: 500 nM mouse GTSF1
Procedure: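 Cleave-'n-Seq: a library of target RNAs (target site embedded in constant flanks, ACAGCATTCCGCGTTAGTGATATCCG... 5' flank; DNA-blocked outside the site) at 0.1 nM was incubated with 1 nM active mouse MILI or MIWI piRISC (synthetic 5'-monophosphorylated piRNA guide) with or without 500 nM mouse GTSF1 at 33 °C for 1 min to 16 h. Uncleaved targets were sequenced and normalised to non-target controls, and the pooled three trials were fitted to a burst-and-steady-state model to give the pre-steady-state cleavage rate (min^-1; k3 is constrained to at most 1e-4). Sequence is the target site only; target names encode pairing extent (gX:gY) and contiguous / 1-mismatch / 2-mismatch / bulge geometry. Fits with R² ≤ 0 are excluded.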

Sequence	pre-steady-state target cleavage rate
GGUCUAGGAUACUAUACAACCUACUACCUCA	1.83 ± 0.1
GGAGACCUAUCUAAACAACCUACAACCUCA	0.00335 ± 0.0022
GGUCUGCGAUACUAUACAACCUACUACCUCA	1.79 ± 0.071
GGACUGGAUACUAUACAACCUAUUACCUCA	0.86 ± 0.075
CCUCUGGAUACUAUACAACCUACUACCUA	1.52 ± 0.096
GGAGAGGGUACUAUACAACCUACUACCUCA	1.17 ± 0.051
GGUCUGGAUACUAUACAACCUACUACCUCU [g2:g28:cont:t1U]	1.59 ± 0.11
GCACUGGAUACUAUACAACCAACUACCUCA	0.167 ± 0.017
GGUCUGGAUUCUAUAGAACCUACUACCUCA	0.979 ± 0.064
GGCCUGGAUACUAUACAACCUACUACCUCA	1.74 ± 0.098
GGAGUGGAUACUACACAACCUACUACCUCA	1.71 ± 0.097
GGACUGCGAUACUAUACAACCUACUACCUCA	1.79 ± 0.13
GCUCUGCAUACUAUUCAACCUACUACCUCA	1.93 ± 0.12
GCUGCUGGAUACUAUACAACCUACUACCUCA	2.01 ± 0.14
CCUCUCGAUACUAUACAACCUACUACCUCA	2.01 ± 0.12
GGUGUGGAUACUAUACAACCUUCUACCUCA	0.734 ± 0.033
GGUCUGGAAACUAUACAACCUACUACCACA	0.461 ± 0.05
GCUCUUGGAUACUAUACAACCUACUACCUCA	2.1 ± 0.1
GGUCUGCAUACUAUACAACCUACUACCACA	0.7 ± 0.07
GCUCAGGAUACUAUACAACCUACUACCUGA	0.681 ± 0.042
GCUCUGCAUACUAUACAACCUACUACGUCA	1.24 ± 0.086
GCUCAGGAUACUAAACAACCUACUACCUCA	1.95 ± 0.12
CCUCUGCAUACUAUACAACCUACUACCACA	2.37 ± 0.19
CCUCUCGAUACUUUACAACCUACUACCUCA	2.13 ± 0.14
CCUCUGGAUACUAUACAACCUCCUACCUCA	1.32 ± 0.068

Sequence	pre-steady-state target cleavage rate
CCUCACGAUACUAUACAACCUACUACCUCA	2.1 ± 0.12
GGACUGGAAACUAUACAACCUACUACCUCA	1.44 ± 0.097
GGUCUGGAUACUAUACUACCUACAACCUCA	0.456 ± 0.054
CCUGUGGUUACUAUACAACCUACUACCUCA	1.17 ± 0.058
CCUCUGGAUACUAUACAACCUACUACCUAA	1.9 ± 0.1
CCAGUGGAUACUAUACAACCUACUACCUCA	2.01 ± 0.11
GGUCUGGCAUACUAUACAACCUACUACCUCA	1.86 ± 0.12
GGAGACGAUACUAUACAGCCUACUACCUCA	0.668 ± 0.028
GGAGACCUUUCUAUACAACCUAGUACCUCA	0.238 ± 0.034
CCUCUGGAUACUAUACAACCUACUACUUCA	2.32 ± 0.16
CCUCUGGAUACUAUACAACCUACAACCUCA	1.56 ± 0.1
GGUCCUGGAUACUAUACAACCUACUACCUCA	1.97 ± 0.099
CCACUGGAAACUAUACAACCUACUACCUCA	2.06 ± 0.11
GGAGACCAAACUAUACAACCUAGUACCUCA	0.226 ± 0.033
CCCCUGGAUACUAUACAACCUACUACCUCA	2.45 ± 0.15
CCUCUGGAUCCUAUACAACCUACUACCUCA	1.38 ± 0.14
GGAGACCUAUGAUAACAACCUACAUGGAGA [g8:g16:cont:t1A]	< 0.0001
GCUCUGGAAACUAUUCAACCUACUACCUCA	1.68 ± 0.12
GGAGACCUAUCUAUACAACCUACUCACCUCA	0.537 ± 0.059
CCUCAGGAUACUAAACAACCUACUACCUCA	2.07 ± 0.12
GGAGACGAUACUAUACAACCUACUACCUCC [g2:g24:cont:t1C]	1.5 ± 0.075
GGUCAGGAUACUAAACAACCUACUACCUCA	1.74 ± 0.096
CCUCUGGAAACUAUACAACCUACUACCACA	2.19 ± 0.26
CCUCCUGGAUACUAUACAACCUACUACCUCA	2.25 ± 0.13
GCUCUGGAUACUAUUCAACCUACAACCUCA	1.3 ± 0.099

Sequence	pre-steady-state target cleavage rate
CCUCUCGAUACUAUACAACCUACUACCACA	2.21 ± 0.12
CCUCUGGAUACUAUACAACCUAGUACCUCA	0.172 ± 0.039
GGAGUGGAUACUAUACAACCUACUGACCUCA	0.489 ± 0.043
CCUCGUGGAUACUAUACAACCUACUACCUCA	2.17 ± 0.16
GCUCUGGAUACUAUACAACCAUCUACCUCA	0.0463 ± 0.011
CCUCUGGAUACUAUACAACCUACUACACUCA	0.874 ± 0.073
GGAGACCUAACUAUACAACAUACUACCUCA	0.303 ± 0.036
CCUCUCGAUACUAUACAACCUUCUACCUCA	0.676 ± 0.035
GGAGAGGAUACUAUGCAACCUACUACCUCA	1.62 ± 0.095
GGACUGGAUACUAUACAACUUACUACCUCA	0.518 ± 0.023
GGUCACGAUACUAUACAACCUACUACCUCA	1.89 ± 0.12
GGAGACCUUACUAUACAAGCUAGUACCUCA	0.471 ± 0.033
GGAGUGGAUAUUAUACAACCUACUACCUCA	1.48 ± 0.072
GCUCUGGAUACUAUUCAACCUACUACCACA	1.9 ± 0.16
GGAGAGCAUACUAUACAACGUACUACCUCA	0.557 ± 0.036
CCUCUGGAUACUAAACAACCUACUACCUCA	1.86 ± 0.12
GGAGACCUAACUAUACAACGUACUAGCUCA	0.024 ± 0.0084
GCACUGGAUACUAUACAACCUACUACCUCA	1.81 ± 0.093
GGAGACCUUACUAUUCAACCUACUACGUCA	0.678 ± 0.064
GGAGACCUAUGAUAAGUACCUACUACCUCA	< 0.0001
GGAGACGAUACUAUACAACCUACUACCGUCA	0.443 ± 0.065
GGAGACGAUACUAUACAACCUACAUCCUCA	0.342 ± 0.029
GCUCUGGAUACUAUACAACCUACAUACCUCA	1.87 ± 0.16
